Assay results from PubChem BioAssay AID602449 (Sanford-Burnham Center for Chemical Genomics, 2012).
Out of some 360,000 compounds screened, about 5,000 (1.4%) were called active. The full list was thinned out, with actives kept by preference. Unmarked numbers belong to inactive results.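 Rule for the calls: active = inhibition of 50% or more, scaled per plate between neutral and stimulator controls; inactive = the rest.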

Test: blockers of Ca2+-induced mitochondrial swelling – biochemical, isolated mouse mitochondria, absorbance, primary screen (AID 602449);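 note: 0% = DMSO wells given calcium and 100% = 1 mM EGTA wells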
Conditions: 30 min, at 10 µM, hits give high values
For `CCCNC(=O)c1cc(C2CCCCN2S(=O)(=O)c2cn(C)cn2)on1` (stereo unspecified), the inhibition was 0.2%.
With `Cc1nn(C)cc1CNC(=O)Nc1ccc(Cl)cc1` the inhibition was 92.2% (active).
`COc1ccc(OCC(O)CNC(=O)Nc2ccc(Cl)cc2)cc1` (stereo unspecified) gave an inhibition of 6.8%.
Compound `CCc1cc2c(NC(Cc3ccccc3)C(=O)O)ncnc2s1` (stereo unspecified) has an inhibition of 1.6%.
`Cc1c[n+]([O-])ccc1[N+](=O)[O-]` gave an inhibition of -0.3%.
`CCC/C(C)=N\Nc1nc2c(c(=O)n(C)c(=O)n2C)n1C` gave an inhibition of 4.6%.
Compound `O=C(Nc1nsc(-c2ccccc2)n1)c1ccncc1` has an inhibition of 0.9%.
With `O=C(NNc1c2ccccc2nc2ccccc12)c1cc2ccccc2cc1O` the inhibition was 104% (active).
`COc1cccc(-c2cnc3c(NC(C)=O)cc(-c4cc(F)ccc4OC)cn23)c1` showed an inhibition of -0.3%.
`Clc1ncn(CCOc2ccccc2)c1Cl` showed an inhibition of -3.1%.
`O=C(NNC(=S)NCc1ccccc1)c1ccc(OC(F)F)cc1` showed an inhibition of -1.2%.
`CN(N)c1nc(N2CCCC2)nc(N2CCCC2)n1` showed an inhibition of 1.8%.
In the case of `FC(F)(F)c1cccc(NC(=S)Nc2cccc(Cl)c2)c1`, the inhibition is reported as 97.6% (active).
`O=c1c2[nH]c3ccc(Cl)cc3c2ncn1Cc1ccccn1` showed an inhibition of 0.2%.
Compound `CC(=O)N/N=C(\C)c1ccc(Br)cc1Br` has an inhibition of -4.6%.
Compound `COC(=O)C(Cc1c[nH]c2ccccc12)NC(=O)CCNC(=O)c1ccco1` (stereo unspecified) has an inhibition of -1%.
With `Cc1cc(C(=O)O)c(S(C)(=O)=O)s1` the inhibition was 0%.
Compound `CC(C)c1nc2oc3c(N4CCN(C)CC4)ncnc3c2c2c1CCC2` has an inhibition of -0.5%.
For `Cc1ccc(-c2ccc(=O)n(Cc3ccc(F)cc3Cl)n2)cc1`, the inhibition was 0%.
Work on `CCOC(=O)N1CCN(C(=O)C2CCCN(c3ncnc4c3sc3cccc(F)c34)C2)CC1` (stereo unspecified) yielded an inhibition of 20.7%.
Compound `CCOC(=O)C1C(=O)OC2(CCCC2)C1C(=O)OCC` (stereo unspecified) has an inhibition of -1.2%.
Compound `CCN(Cc1ccncc1)C(=O)CCc1ccccc1` has an inhibition of 4%.
In the case of `O=C(O)CCCC(=O)Nc1ccc(Oc2cccc(C(F)(F)F)c2)nc1`, the inhibition is reported as 0.9%.
Compound `O=C(O)c1cc(S(=O)(=O)NC2CCCc3ccccc32)ccc1O` (stereo unspecified) has an inhibition of 0.3%.
Work on `C/C(=N/NC(=O)c1cc(Cl)ccc1O)C12CC3CC(CC(C3)C1)C2` yielded an inhibition of 9.3%.
`Cc1ccc(CC(=O)Nc2ccc(S(=O)(=O)N3CCOCC3)cc2)cc1C` gave an inhibition of 1%.
In the case of `Clc1ccc(-c2cc(C3CCNCC3)[nH]n2)c(Cl)c1`, the inhibition is reported as 76.8% (active).
With `Cc1ccc(S(=O)(=O)N(Cc2ccccc2)c2ccccn2)cc1[N+](=O)[O-]` the inhibition was 0.2%.
`CCN1CCC2(CC1)N=C(c1ccc(F)cc1)C(=S)N2C(=O)c1ccc(C)cc1` gave an inhibition of -2.8%.
With `CC(C)(C)c1cc[n+](-c2[nH]c(=O)sc2/C=N/N=C(\[O-])c2ccccc2)cc1` the inhibition was -1.9%.
`CC(C)CC(COCc1ccc(Cl)cc1)N1CCN(C(=O)c2ccc(C(F)(F)F)cc2)CCC1=O` (stereo unspecified) showed an inhibition of -1.6%.
In the case of `COc1ccc(NS(=O)(=O)c2ccc(N3CCN(CCO)CC3)c([N+](=O)[O-])c2)cc1`, the inhibition is reported as 2.1%.
Compound `CCOc1ccc(S(=O)(=O)NCCCn2ccnc2)cc1NC(C)=O` has an inhibition of -0.5%.
With `CCCCc1nc(NCc2ccccc2)c(C#N)c2c1CCCC2` the inhibition was 5.4%.
In the case of `CCCCOc1ccc(CSC(=N)N)cc1[N+](=O)[O-]`, the inhibition is reported as 112% (active).
In the case of `Cc1ccc(NC(=O)OCCNC(=O)c2ccncc2)cc1`, the inhibition is reported as -2.2%.
`COc1cccc(N(C(=O)c2snc(C(N)=O)c2N)C(C(=O)NCC2CCCO2)c2c[nH]c3ccccc23)c1` (stereo unspecified) showed an inhibition of -1.8%.
For `Cc1[nH]n(-c2cccc(Cl)c2)c(=O)c1-c1ccc(Cl)cc1`, the inhibition was 102% (active).
With `COc1ccccc1NC(=O)C1=C(C)Nc2nc3ccccc3n2C1c1cccs1` (stereo unspecified) the inhibition was 0.9%.
With `O=C(CCCN1C(=O)C2C3C=CC(C3)C2C1=O)N1CCN(c2ccccc2)CC1` (stereo unspecified) the inhibition was -1.6%.
Compound `Cc1nnc(SCC(=O)N(C(C)C)C(C)C)nc1C` has an inhibition of -1.3%.
In the case of `O=C(NC(=O)c1cc(OCC(F)(F)F)ccc1OCC(F)(F)F)Nc1ccccc1`, the inhibition is reported as 12.2%.
With `CCc1ccc(NC(=O)Nc2ccncc2)cc1` the inhibition was 63.6% (active).
In the case of `Cc1ccc(C2(C(F)(F)F)N=C3Sc4cc(C)cc(C)c4N3C(=O)N2)cc1` (stereo unspecified), the inhibition is reported as 5.4%.
`CCc1cccc(NC(=O)COC(=O)c2cc(=O)c3ccccc3o2)c1` showed an inhibition of 0.9%.
In the case of `Cc1nnc(NC(=O)Nc2ccc(Cl)c(Cl)c2)s1`, the inhibition is reported as 88.5% (active).
In the case of `Cc1cc(C(=O)CSc2nc(N)cc(=O)[nH]2)c(C)n1Cc1ccco1`, the inhibition is reported as 64.3% (active).
With `COc1cc(OC)cc(C(=O)NC(=S)N2CCN(c3ccc(C(F)(F)F)cc3[N+](=O)[O-])CC2)c1` the inhibition was 0.6%.
With `Cc1nnc(SC(C(=O)c2ccccc2)c2ccccc2)[nH]c1=O` (stereo unspecified) the inhibition was 1.4%.
With `Cc1cc(C)c2c(Cn3ccnc3)cc(=O)oc2c1` the inhibition was -1.5%.
`CCc1ccc(NC(=O)N[C@H](C(=O)O)C(C)CC)cc1` (stereo partly specified) showed an inhibition of -1.3%.
In the case of `O=[N+]([O-])c1cc(Br)c(O)c(/C=N/Nc2nc3ccccc3s2)c1`, the inhibition is reported as 82.3% (active).
`COC(=O)[C@]12CCCCC=C1N(Cc1ccccc1)C(=O)[C@H](CC(=O)NCc1ccc(C)o1)C2` showed an inhibition of -0.1%.
Work on `CCOC(=O)c1ccc[n+](CC(=O)Nc2ccccc2OC(F)F)c1` yielded an inhibition of -3.5%.
With `COc1ccc(NS(=O)(=O)c2ccc(NC(=S)NC(=O)CC(C)C)cc2)cc1` the inhibition was 0.5%.
For `CCn1c(CNC(=O)c2cc(OC)c(OC)c(OC)c2)cc2cc(C)ccc21`, the inhibition was 68.8% (active).
With `ONC(=Nc1ccc(Cl)cc1)c1ccccc1Cl` the inhibition was 1%.
With `CCC(c1nnc(SCC(=O)NNC(=O)c2ccccc2)n1Cc1ccccc1)N(C)C` (stereo unspecified) the inhibition was 1.2%.
In the case of `CCC(C)[C@H]1COCCS(=O)(=O)N1Cc1ccc(C)cc1` (stereo partly specified), the inhibition is reported as -0.2%.
Work on `CC1=NC2(CCCc3c2no[n+]3[O-])N(O)C1(C)C` (stereo unspecified) yielded an inhibition of 0.8%.
In the case of `CS(=O)(=O)c1sc(C(=O)NC(=S)Nc2ccc(OC(F)(F)F)cc2)c2c1C=CCC2`, the inhibition is reported as 53.1% (active).
